Experimental data as given in PubChem BioAssay (EPA / NIEHS).
Calls of active or inactive are those of the source. Rule for the calls: active = hit-call score of the fitted dose curve at least 0.9, where 1 is the maximum; inactive = score below 0.9. Peptide text beside a SMILES is read from it.

target: Retinoic acid receptor alpha (Homo sapiens) (UniProt P10276); test: ATG_DR5_RAR_CIS: Attagene CIS-FACTORIAL HepG2 Assay for human Retinoic Acid Receptor Alpha (RARE), DR5 submotif (AID 2282934); conditions: HepG2 Attagene cis-factorial RARE DR5 reporter, mRNA; actives raise or lower the signal
Procedure: ATG_CIS is a cell-based, multiplexed-readout assay that uses HepG2, a human liver cell line, with measurements taken at 24 hours after chemical dosing in a 24-well plate.ATG_DR5_RAR_CIS is one of 52 assay component(s) measured or calculated from the ATG_CIS assay. It is designed to make measurements of mRNA induction, a form of inducible reporter, as detected with fluorescence intensity signals by Reverse transcription polymerase chain reaction (RT-PCR) and Capillary electrophoresis technology.Data from the assay component ATG_DR5_RAR_CIS was analyzed into 1 assay endpoint. This assay endpoint, ATG_DR5_CIS, was analyzed with bidirectional fitting relative to DMSO as the negative control and baseline of activity. Using a type of inducible reporter, measures of mRNA for gain or loss-of-signal activity can be used to understand the reporter gene at the transcription factor-level as they relate to the gene RARA and RARB and RARG. Furthermore, this assay endpoint can be referred to as a primary readout, because this assay has produced multiple assay endpoints where this one serves a reporter gene function. To generalize the intended target to other relatable targets, this assay endpoint is annotated to the nuclear receptor intended target family, where the subfamily is non-steroidal.
Human liver HepG2 cells are transiently transfected with multiple reporter transcription units (MRTUs) in 6-well plates using FuGene 6 reagent (Roche; 3 ml FuGene/1 mg DNA). The MRTU constructs are regulated by a cis-regulating element (promoter). […] A major difference between the CIS and TRANS system is that in CIS activities of endogenous TFs are measured, whereas the TRANS assay evaluates changes in activities of exogenous, chimeric NR-Gal4 proteins. […] At the end of 24 hour incubation, total RNA was isolated using TriZol reagent (Invitrogen). The isolated RNA is then reverse-transcribed using oligo(dT) primer and Mo-MLV reverse transcriptase (Invitrogen) with DNAse I (Ambion) treatment for 30 min. The one-tenth of the produced cDNA was amplified by PCR using Taq DNA polymerase (Invitrogen) and two reporter sequence-specific primers. The PCR products were fluorescently labeled by primer extension with 6-arboxyfluorescein (6-FAM) 5'-labeled reporter sequence-specific primer (2 min at 95 C, 20 s at 68 C and 10 min at 72 C) and these products were digested with 5U of HpaI (New England Biolabs) for 2h at 37 C. The fragments were purified using Qiaquick PCR columns (Qiagen), analyzed on an ABI 3130xL genetic analyzer (Applied Biosystems) with peak positions identified by using a set of X-rhodamine (ROX)-labeled MapMarker1000 molecular weight standards (BioVentures). The raw capillary electrophoresis data was processed using Attagraph software (Attagene).

Retinoic acid receptor alpha (Homo sapiens), sequence (P10276 whole entry, looked up): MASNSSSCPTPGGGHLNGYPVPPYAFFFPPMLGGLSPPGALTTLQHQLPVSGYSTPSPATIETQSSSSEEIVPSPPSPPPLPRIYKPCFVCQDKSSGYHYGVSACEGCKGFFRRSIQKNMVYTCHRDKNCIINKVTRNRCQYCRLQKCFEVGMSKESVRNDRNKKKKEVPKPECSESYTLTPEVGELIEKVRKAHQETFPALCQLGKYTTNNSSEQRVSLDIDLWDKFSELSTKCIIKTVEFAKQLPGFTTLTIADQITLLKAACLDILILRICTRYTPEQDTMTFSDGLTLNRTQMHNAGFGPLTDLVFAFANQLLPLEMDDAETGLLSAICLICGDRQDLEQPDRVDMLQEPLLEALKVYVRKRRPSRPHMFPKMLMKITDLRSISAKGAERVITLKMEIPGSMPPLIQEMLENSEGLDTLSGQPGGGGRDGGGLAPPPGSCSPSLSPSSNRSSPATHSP

| Compound | outcome |
| --- | --- |
| Oc1ccccc1Cc1ccccc1O | inactive |
| CCC(C)N (stereo not given) | inactive |
| CCc1occc(=O)c1O | inactive |
| C=CCCCCCCCCC=O | inactive |
| CC(=O)OC/C=C(/C)CCC=C(C)C | inactive |
| Nc1ccc(O)c([N+](=O)[O-])c1 | inactive |
| O=C(OCCc1ccccc1)c1ccccc1 | inactive |
| CC(=O)OC1CCCCC1 | inactive |
| CC(=O)CCC1=C(C)CCCC1(C)C | inactive |
| CC(C)c1cccc(C(C)C)c1N | inactive |
| CCCCNC(=S)NCCCC | inactive |
| O=C(O)C1CCC(C(=O)O)CC1 (stereo not given) | inactive |
| O=C1c2ccccc2C(=O)c2cc(S(=O)(=O)O)ccc21 | inactive |
| CC(C)c1ccc2ncccc2c1 | inactive |
| [Cl][Sc]([Cl])[Cl] | inactive |
| COC(=O)[C@H](Cc1ccccc1)NC(=O)[C@@H](N)CC(=O)O (H-Asp-Phe-OMe) | inactive |
| CC12CCC(CC1)C(C)(C)O2 | inactive |
| CC(C)CO | inactive |
| O=C(Cl)c1c(Cl)c(Cl)c(C(=O)Cl)c(Cl)c1Cl | inactive |
| CCCSSCCC | inactive |

| Compound | outcome |
| --- | --- |
| CCCC=C(C=O)CC | inactive |
| CC1=CP(=O)(c2ccccc2)CC1 (stereo not given) | inactive |
| Nc1ccc(Cl)c(N)c1 | inactive |
| COc1cc(C)ccc1O | inactive |
| CCC(C)(O)CCCC(C)C (stereo not given) | inactive |
| C=C(C)C(=O)OCCOC(=O)C(=C)C | inactive |
| CCCC1CCCC(=O)O1 (stereo not given) | inactive |
| Cc1ccc([N+](=O)[O-])cc1N | inactive |
| CCC(=O)C1CC(C(C)C)CC=C1C (stereo not given) | inactive |
| Cc1cc(=O)[nH]c(=O)[nH]1 | inactive |
| O=C1CCCCCCCCCCC1 | inactive |
| Cc1cc(C)n(CO)n1 | inactive |
| CC(C)=NNC(N)=S | inactive |
| CCCCC(CC)COC(=O)/C=C/c1ccc(OC)cc1 (stereo not given) | inactive |
| C/C=C/C=C/CCCCCCCO | inactive |
| CCC1COC(=O)O1 (stereo not given) | inactive |
| CO[Si](C)(C)OC | inactive |
| NC(=O)Nc1ccccc1 | inactive |
| Oc1ccc(-c2ccccc2)c(Cl)c1 | inactive |
| C=CC(C)(O)CC/C=C(\C)CC (stereo not given) | inactive |
